Assay outcomes from PubChem BioAssay.
Most compounds without a hit are left out; they make up all but 4.6% or so of the library.
HSF1 inh = HSF1 inhibition; activity change, negative = inhibition, % at 7.5 µM (by protocol); NIH3T3-HGL HSE-luciferase, MG132-induced, luminescence 8 h; stronger effect = lower value; 300,000 tested, 0.77% active;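 active = more than half of replicate wells show activity change below -50%, luminescence cut by over half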;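 note: luciferase reports HSF-1 transcriptional activity via heat shock element; 0% = median of DMSO wells and -100% = zero luminescence signal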
GAA850 FXN act = frataxin GAA850 promoter activation; AID 540364; activation, % at 6 µM; HEK293 lucGAA850 FXN promoter luciferase reporter, 24 h; percent of 10 µM SAHA response; 360,000 tested, 0.56% active;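 active = activation above the average of all compounds screened plus 3 SD, cutoff fixed separately per campaign, cut at about 7.5% in these data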;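 note: 0% = DMSO wells and 100% = 10 µM SAHA wells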
AHR act = activates the human aryl hydrocarbon receptor; AID 2796; AHR-responsive luciferase reporter cells, luminescence; activation, % at 5 µM; 320,000 tested, 2.5% active; in the data active = activation above about 47%;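 note: 0% = vehicle wells and 100% = reference agonist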
HSF1 activator = increases HSF-1 driven luciferase reporter signal | NIH3T3-HGL HSF-1 luciferase reporter, MG132, 8 h; 100% = twice DMSO control signal | activation, % at 9 µM | 300,000 tested, 1.7% active | AID 504408;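 active = mean replicate activation of at least 50% with a set share of replicates each reaching 50%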;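 note: 0% = median of the neutral control wells and 100% = twice that signal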
AHR act cf = human AHR activation, confirmation; shares compounds with AHR act; human cells, AHR-responsive luciferase reporter, luminescence; activation, % at 9 µM; 2,300 tested, 87% active; AID 2845; in the data active = activation above about 49%;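 note: HepG2 hepatoma cells carrying a DRE-driven firefly luciferase reporter; 0% = vehicle wells and 100% = reference agonist wells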
PXR act counter = PXR activation, counter-screen for AHR activators; shares compounds with AHR act; cell-based PXR reporter, luciferase luminescence; activation, % at 11.6 µM; 2,300 tested, 88% active; AID 434939; in the data active = activation above about 11%;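 note: human hepatoma DPX-2 cells expressing full-length human PXR; 0% = DMSO and 100% = reference agonist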
Target sequence (O75469 whole entry, looked up): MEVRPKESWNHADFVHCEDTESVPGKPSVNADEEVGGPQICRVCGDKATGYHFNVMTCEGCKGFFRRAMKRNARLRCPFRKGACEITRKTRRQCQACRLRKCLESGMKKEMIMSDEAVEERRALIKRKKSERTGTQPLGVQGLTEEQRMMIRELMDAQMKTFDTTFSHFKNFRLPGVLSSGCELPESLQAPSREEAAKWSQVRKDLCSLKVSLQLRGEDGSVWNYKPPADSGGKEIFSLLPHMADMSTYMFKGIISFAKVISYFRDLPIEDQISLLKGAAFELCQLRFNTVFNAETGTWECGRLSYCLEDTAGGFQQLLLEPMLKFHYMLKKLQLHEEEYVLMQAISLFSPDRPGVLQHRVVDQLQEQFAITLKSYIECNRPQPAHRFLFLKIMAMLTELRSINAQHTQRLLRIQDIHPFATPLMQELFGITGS
* hit, by the source's call; . = no result given.

SMILES | HSF1 inh | GAA850 FXN act | AHR act | HSF1 activator | AHR act cf | PXR act counter
COc1cccc(CNCc2ccc(C(=O)O)cc2)c1OC | -5 | 0 | -4 | 13 | . | .
COc1ccccc1C(c1nnnn1CCc1ccccc1)N1CCN(c2ccccc2)CC1 (stereo unspecified) | 4 | 0 | 5 | 7 | . | .
COc1cccc(C(=O)Nc2ccc3[nH]ncc3c2)c1OC | 12 | 1 | 92* | 18 | 68* | 12*
C=CCc1c(OC)ccc2c1c(S(=O)(=O)c1ccc(C)cc1)cn2COC | 4 | 3 | -1 | 2 | . | .
CN(C)c1cc(O)c(C(=S)Nc2ccccc2)c(N(C)C)c1 | 1 | 3 | 125* | 29 | 102* | 115*
Cc1ccc(Nc2ccc(-n3ccnc3)nn2)cc1C | 9 | 0 | 91* | 37 | 48* | -1
COCCN1Cc2c(sc(C)c2C)N(C(=O)c2ccccc2)C1 | 23 | 1 | 82* | 42 | 84* | 38*
COC(=O)c1sccc1NC(=O)c1cc(-c2cc(C)ccc2C)nc2ccccc12 | -16 | -2 | 11 | -7 | . | .
Cc1ccc(C)c(N(C(=O)c2csnn2)C(C(=O)NC2CCCCC2)c2ccccn2)c1 (stereo unspecified) | 3 | 0 | 0 | -9 | . | .
Cc1ccc(-c2nc(-c3ccccn3)no2)cc1Cl | -31 | -10 | 2 | -29 | . | .
CCOc1ccc2cc(S(=O)(=O)n3ccnc3C)ccc2c1 | -3 | -1 | 0 | -1 | . | .
Brc1cccc2sc(N3CCN(c4ccccc4)CC3)nc12 | 14 | 4 | 91* | 30 | 108* | 18*
CCCn1nc(NC(=O)c2cccs2)c2cc3ccccc3nc21 | -16 | 0 | 27 | -27 | . | .
N#Cc1c(SCC(=O)Nc2ccc(C(F)(F)F)cc2)sc2c(O)cc(=O)[nH]c12 | -1 | -2 | 3 | -6 | . | .
O=C(NNC(=O)c1sccc1-n1cccc1)c1ccc(Cl)cc1 | -1 | 0 | 90* | 3 | 100* | 28*
COc1ccc(-c2sc3cc4c(cc3c2C#CC2(O)CCCCC2)OCO4)cc1 | . | 4 | 96* | . | 81* | 63*
Cc1ccc(C)c(C(=O)CSc2nc(C)cc(=O)[nH]2)c1 | -1 | 0 | 3 | 2 | . | .
COc1cccc(/C=C/C(=O)OCC(=O)NCc2ccc(Cl)cc2)c1 | -10 | 1 | -1 | -4 | . | .
COc1ccc(-c2nnc(SCC(=O)c3[nH]c(C)c(C(C)=O)c3C)o2)cc1 | . | 0 | 4 | . | . | .
CCOC(CNC(=O)c1cccn2c(=O)c3cc(Cl)ccc3nc12)OCC | 1 | -3 | 83* | -1 | 134* | 14*
CC(C)C[C@H](NC(=O)OC(C)(C)C)C(=O)NCC1CCC(C(=O)N[C@@H](Cc2ccccc2)C(=O)O)CC1 (stereo partly specified) | -6 | 0 | 0 | -27 | . | .
Cc1ccc(S(=O)(=O)N2CCN(C(=O)c3cc4c(C)nn(-c5ccccc5)c4s3)CC2)cc1 | 2 | -4 | 2 | -3 | . | .
Cc1cccc(-n2c(=O)[nH]c3c(C(N)=O)nc(-c4ccccc4Cl)nc32)c1 | 0 | 1 | 94* | 11 | 72* | 12*
Cc1nn2c(N3CCN(C(=O)c4ccco4)CC3)cc(C(C)(C)C)nc2c1-c1ccccc1 | -8 | . | -1 | 9 | . | .
Cn1c(=O)c([N+](=O)[O-])c(NCCCn2ccnc2)c2ccccc21 | -3 | -1 | 80* | 2 | 110* | 27*
SMILES | HSF1 inh | GAA850 FXN act | AHR act | HSF1 activator | AHR act cf | PXR act counter
O=C(Nc1ccccc1)c1oc2ccccc2c1NC(=O)C1CC1 | -4 | 2 | 103* | 14 | -3 | 51*
COC(=O)Nc1nn(-c2ccc(Cl)cc2)c(=O)c(C#N)c1C | -7 | 1 | 96* | -13 | 29 | 14*
CC(=O)N(C)c1ccc(NC(=S)Nc2ccccc2)cc1 | 14 | 0 | 1 | 39 | . | .
COc1ccc(-c2cc3cc(OC)c(OC)cc3c(C)n2)cc1C | 2 | 5 | 96* | 2 | 58* | 29*
CCOc1ccccc1NC(=S)Nc1ncccc1C | -5 | -4 | 122* | 8 | 81* | 52*
COc1cccc(C(=O)Nc2c(C(N)=O)oc3ccccc23)c1 | -9 | 2 | 94* | 6 | 133* | 21*
COc1ccc(OC)c(NC(=O)c2sc3ncnc(N4CCN(c5ccccn5)CC4)c3c2C)c1 | -8 | -2 | -4 | 10 | . | .
CN1CCN(NC(=O)c2cccc(F)c2)CC1 | 2 | 1 | 2 | -11 | . | .
COc1ccc(C(C)=O)cc1COC(=O)CCCN1C(=O)c2ccccc2C1=O | 5 | -1 | 0 | 6 | . | .
O=C(/C=C/Nc1ccccc1)c1ccc(Oc2ncccn2)cc1 | 18 | 2 | -5 | 30 | . | .
C=C1SC(=Nc2c(C)cccc2Cl)N(C(=O)c2sc3ccccc3c2Cl)C12CCCCC2 | 5 | 0 | 2 | 9 | . | .
CCn1ncc(Br)c1C(=O)Nc1ccc(OC(F)(F)F)cc1 | 3 | 2 | 96* | 8 | 91* | 20*
Cn1c(=O)c2c(SCc3cccnc3)nc(CC(C)(C)C)nc2n(C)c1=O | -2 | 0 | 2 | -13 | . | .
COc1ccccc1N(CC(=O)Nc1ccc2c(c1)OCO2)S(=O)(=O)c1ccccc1 | -2 | -3 | 98* | -2 | 97* | 187*
COCCSc1ccccc1C(=O)Nc1ccc2c(c1)OCO2 | -2 | 0 | 19 | 1 | . | .
Cc1ccc2nc(Nc3nc(C)cc(C(F)(F)F)n3)nc(C)c2c1 | -3 | 3 | 98* | -8 | 95* | 131*
CCc1cc(CNC(=O)C2CCC(=O)N(CCc3ccc(OC)cc3)C2)on1 (stereo unspecified) | -3 | -1 | 2 | 1 | . | .
CC(C)NC(=O)N(C)C[C@H]1Oc2c(NS(=O)(=O)c3ccc(F)cc3)cccc2C(=O)N([C@H](C)CO)C[C@@H]1C | . | -2 | -1 | . | . | .
COc1ccccc1NC(=O)C(=N\O)/C(C)=N/O | -6 | 3 | 89* | 10 | 116* | 25*
CCCCCOc1ccc(Cn2ccnc2)cc1[N+](=O)[O-] | -1 | 4 | 101* | 14 | 75* | 53*
CC(=O)N(c1ccc(Cl)cc1)c1nc(C)cc(C)c1C#N | 2 | 3 | 102* | -11 | 112* | 110*
O=C(CSc1nncn1-c1ccccc1)Nc1ccc(F)cc1F | -2 | 0 | 2 | -18 | . | .
Cn1cc(SCC(=O)NC2CCCCC2)c2ccccc21 | 5 | -1 | 88* | 3 | 6 | 108*
Cc1cccc(NC(=S)N/N=C/c2cccc([N+](=O)[O-])c2)c1 | 16 | 1 | 134* | 36 | 145* | 41*
O=C(O)c1ccccc1Nc1cc(Cl)c2nonc2c1[N+](=O)[O-] | 6 | 0 | 2 | 13 | . | .
O=C1c2cccc3cccc(c23)C(=O)N1c1nccs1 | . | 1 | -5 | . | . | .
Cc1ccc(C)c(OCCSc2nnc(-c3cccnc3)n2N)c1 | 3 | -2 | 94* | -1 | 66* | 30*
O=C(CN1C(=O)NC2(CCCCC2)C1=O)Nc1ccc(N2CCOCC2)cc1 | -3 | 0 | 6 | -3 | . | .
Cn1ncc(Cl)c1C(=O)Nc1ccncc1 | -1 | 1 | -1 | 3 | . | .
Brc1ccccc1/C=N/Nc1ccc2ccccc2n1 | 9 | 4 | 94* | 16 | 131* | 14*
